Bioassay records: PubChem, National Center for Advancing Translational Sciences (NCATS)
Rows were chosen to be rich in hits. Some 2.7% of all compounds tested hit in one or more screens of this group.
A549 tox – counter-screen for Nrf2 inhibitors: cytotoxicity in A549 cells | A549 ARE-Fluc cells, CellTiter-Fluor viability, 18-24 h | Potency, µM (doses to about 46 µM), actives largely listed as inhibitors | 390,000 compounds, 0.16% hits
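Cytotoxicity counterscreen: CellTiter-Fluor fluorescence was measured in A549 ARE_Fluc cells after 18-24 h of compound exposure in a concentration series. The subsequent BugLite luminescent read reports ARE-luciferase activity.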
Nrf2 activator – activates Nrf2 signaling; 410,000 compounds, 0.31% hits; AREc32 ARE-luciferase reporter (MCF7-derived line), luminescence, 24 h; Potency, µM (series often up to 46.1 µM), usual class: activators; also: nearly all actives have a fitted effect of over 65% in size
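Cells of the AREc32 ARE-luciferase line are plated in OPTI-MEM containing 5% FBS and left overnight at 37 deg C. Compounds are pinned in, incubation continues 24 hr, and firefly luciferase signal is then measured.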
Nrf2 inh – inhibitors of Nrf2 signaling | A549 ARE-Fluc reporter, luciferase luminescence, 18-24 h | Potency, µM (doses to about 46 µM), most hits filed as inhibitors | 360,000 compounds, 2.1% hits | AID 504444; also: nearly all actives have a fitted effect of over 60% in size
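In this cell-based qHTS, ARE-driven firefly luciferase in A549 cells reports Nrf2 activity; the luminescent signal after BugLite lysis is the measured value, with a prior CellTiter-Fluor read for cell health.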
IDH1 R132H inh – blocks human mutant IDH1 R132H enzyme | O75874 | IDH1-R132H enzyme, NADPH consumption, diaphorase/resazurin fluorescence | Potency, µM (titrated, usually from 76.6 µM), actives largely listed as inhibitors | 390,000 compounds, 0.093% hits | AID 602179; also: nearly all actives have a fitted effect of over 65% in size
Target sequence (O75874 whole entry R132H, stated change not applied): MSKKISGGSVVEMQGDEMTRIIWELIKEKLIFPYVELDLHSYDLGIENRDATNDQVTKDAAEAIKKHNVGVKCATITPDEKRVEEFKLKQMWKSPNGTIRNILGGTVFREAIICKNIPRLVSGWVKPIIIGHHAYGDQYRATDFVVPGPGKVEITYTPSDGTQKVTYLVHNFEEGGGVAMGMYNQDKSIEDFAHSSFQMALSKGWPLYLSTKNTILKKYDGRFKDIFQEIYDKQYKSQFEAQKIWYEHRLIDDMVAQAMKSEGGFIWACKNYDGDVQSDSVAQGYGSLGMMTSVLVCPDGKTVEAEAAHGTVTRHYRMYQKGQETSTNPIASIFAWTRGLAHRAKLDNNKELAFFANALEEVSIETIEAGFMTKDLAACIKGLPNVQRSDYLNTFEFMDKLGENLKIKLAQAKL
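IDH1-R132H (0.5 ug/mL) preincubated 30 min with compound, then NADPH (0.016 mM) and alpha-KG (2 mM) added; 80 min at RT, pH 7.5. Remaining NADPH coupled via diaphorase/resazurin to fluorescence (540/590 nm); concentration-response curves normalized to no-enzyme control.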
12-LOX inh – ALOX12 (human) lipoxygenase inhibition; P18054; purified 12hLO, xylenol orange hydroperoxide absorbance; Potency, µM (highest dose often 108 µM), most hits filed as inhibitors; 580,000 compounds, 1.1% hits; AID 1671190
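Purified human 12hLO (150 nM final) in 25 mM Hepes, 0.01% Triton X-100, pH 7.0 was preincubated 15 min at room temperature with compound. Then 40 uM arachidonic acid was added, 30 min. Hydroperoxide was read by Fe-XO absorbance ratio 573/405 nm.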
LDHA block – blocks human lactate dehydrogenase A. P00338. purified LDHA, NADH/diaphorase-resazurin fluorescence; active compounds read low. activity change, % (values are at about 110 or 230 µM). 480,000 compounds, 0.15% hits. AID 1347041; in the data active = activity change below about -30%; inconclusive = mostly about -25% to -30%
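Remaining NADH was detected by diaphorase (0.133 mg/mL) converting 37 µM resazurin to fluorescent resorufin, read at 0 and 20 minutes. The preceding 5-minute room-temperature reaction used 2 nM LDHA, 0.2 mM sodium pyruvate and 0.06 mM NADH at pH 7.4.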
A number is an active result; ! = not confirmed by another sample. Unless noted, calls follow the shape of the dose curve; as a rule, active = well fitted curve in the direction sought with a large enough effect; inconclusive = small, poorly fitted or top-dose-only effect, or another doubt; inactive = no such curve, though single readings can be large; an effect the other way counts as inactive or inconclusive.

Screening O=C(CSC1=Nc2ccccc2C2=NC(CCC(=O)NC3CCCCC3)C(=O)N12)Nc1cccc(C(F)(F)F)c1 (centres undefined) returned A549 tox inconclusive, Nrf2 activator inactive, Nrf2 inh 11.6µM, IDH1 R132H inh inactive, 12-LOX inh inactive and LDHA block inactive.
`N#Cc1ccc2c(c1)OCCO2` gave 12-LOX inh 8.9µM and LDHA block inactive.
CC(C)c1ccc(NC2CCCN(C(=O)c3n[nH]c4c3CCC4)C2)cc1 (centres undefined) was read as A549 tox inactive, Nrf2 activator inactive, Nrf2 inh 10µM, IDH1 R132H inh inactive, 12-LOX inh inactive and LDHA block inactive.
Screening CCCCOc1cccc(C(=O)Nc2cccc(-c3nc4ncccc4o3)c2C)c1 returned A549 tox inactive, Nrf2 activator inactive, Nrf2 inh 16.4µM, IDH1 R132H inh inactive, 12-LOX inh inactive and LDHA block inactive.
NNc1ccc(S(=O)(=O)Nc2ccccc2)cc1[N+](=O)[O-] was read as 12-LOX inh inconclusive and LDHA block inactive.
For Cn1c(=O)c([N+](=O)[O-])c(Cl)c2ccccc21 the results were A549 tox 21µM, Nrf2 activator inactive, Nrf2 inh inconclusive, IDH1 R132H inh inactive, 12-LOX inh inactive and LDHA block inactive.
`CN(CC(=O)Nc1cc(S(=O)(=O)N2CCCC2)ccc1Cl)Cc1cccs1` gave A549 tox inactive, Nrf2 activator inactive, Nrf2 inh 26µM, IDH1 R132H inh inactive, 12-LOX inh inactive and LDHA block inactive.
For Cc1cncn1CCc1nc2c3ccccc3nc(SCC(=O)Nc3cccc(Cl)c3)n2n1 the results were A549 tox 16µM, Nrf2 activator inactive, Nrf2 inh inactive, IDH1 R132H inh inactive, 12-LOX inh inactive and LDHA block inactive.
COc1ccc2[nH]cc(CCNC(=O)c3cnn(-c4ccccc4Cl)c3C3CCN(C(=O)OC(C)(C)C)CC3)c2c1 was read as A549 tox inconclusive, Nrf2 activator inactive, Nrf2 inh inconclusive, IDH1 R132H inh inactive, 12-LOX inh inactive and LDHA block inactive.
`CCOC(=O)c1ccc(NC(=O)C2CCN(C(=O)c3ccc(OC)c(OC)c3)CC2)cc1` gave A549 tox inactive, Nrf2 activator inactive, Nrf2 inh 23µM, IDH1 R132H inh inactive, 12-LOX inh inactive and LDHA block inactive.
C/C=C(/C(=C/C)c1ccc(O)cc1)c1ccc(O)cc1 was read as A549 tox inactive, Nrf2 activator inactive, Nrf2 inh inactive, IDH1 R132H inh inactive, 12-LOX inh 50µM! and LDHA block inactive.
`CC(Oc1cc2oc(=O)cc(-c3ccccc3)c2cc1Cl)C(=O)NCCCO` (centres undefined) gave 12-LOX inh inactive and LDHA block inactive.
`COc1ccc(N=C2S[C@H]3[C@H]([C@@H](O)[C@H](O)C[C@@H]3C(N)=O)N2Cc2ccc(F)cc2)cc1` gave 12-LOX inh inactive.
CCN(Cc1ccccc1)C(=O)c1cc(-c2ccc(OC)c(OC)c2)nc2ccccc12 was read as A549 tox inactive, Nrf2 activator inactive, Nrf2 inh inactive, IDH1 R132H inh inactive, 12-LOX inh inactive and LDHA block inactive.
CC(C(=O)NC1(C#N)CCCCC1)N(C)Cc1ccc(C(F)(F)F)cc1 (centres undefined) was read as 12-LOX inh inactive and LDHA block inactive.
For COC(=O)c1ccc(NC(=S)NCCC2=CCCCC2)cc1 the results were A549 tox inactive, Nrf2 activator inactive, Nrf2 inh inconclusive, IDH1 R132H inh inactive, 12-LOX inh inactive and LDHA block inactive.
For Cc1cc(F)ccc1NC(=O)Cn1nc(N2CCN(c3ccccc3)CC2)ccc1=O the results were A549 tox inactive, Nrf2 activator inactive, Nrf2 inh inactive, IDH1 R132H inh inactive, 12-LOX inh inactive and LDHA block inactive.
For Brc1ccccc1-c1nn2c(Cn3cnc4ccccc43)nnc2s1 the results were 12-LOX inh 11.2µM and LDHA block inactive.
`CCOc1ccc(NC(=O)c2cc(=O)c3ccccc3o2)cc1OC` gave 12-LOX inh inactive and LDHA block inactive.
For CCCC(=O)N1CCN(c2ccc(NC(=S)NC(=O)c3cccc(C)c3)cc2)CC1 the results were A549 tox inactive, Nrf2 activator inactive, Nrf2 inh 14.6µM, IDH1 R132H inh inactive, 12-LOX inh 15.8µM and LDHA block inactive.
Cn1c(=O)c(Oc2ccc(F)cc2F)cc2cnc(NC3CCOCC3)nc21 was read as 12-LOX inh 17µM.
Screening COc1ccc2c(C)c(CC(=O)Nc3ccc(Cn4cncn4)cc3)c(=O)oc2c1OC returned 12-LOX inh inactive and LDHA block inactive.
For COCCCn1c(=S)[nH]c2sc3c(c2c1=O)CCCS3 the results were A549 tox inactive, Nrf2 activator inactive, Nrf2 inh inactive, IDH1 R132H inh inactive, 12-LOX inh 44.7µM and LDHA block inactive.
Cn1c(-c2sc3ccccc3c2Cl)n[nH]c1=S was read as A549 tox inactive, Nrf2 activator inactive, Nrf2 inh inconclusive, IDH1 R132H inh inactive, 12-LOX inh 14.1µM and LDHA block inactive.
For O=C(Nc1ccc(N2CCOCC2)nc1)c1ccc(Cl)cc1 the results were A549 tox inactive, Nrf2 activator inactive, Nrf2 inh 21µM, IDH1 R132H inh inactive, 12-LOX inh inactive and LDHA block inactive.
`CC(=O)c1nc(N2CCN(S(=O)(=O)c3ccc(C)cc3)CC2)c2ccccc2n1` gave A549 tox inactive, Nrf2 inh inactive and LDHA block inactive.
COc1ccc(NS(=O)(=O)c2ccc(NC(=S)NC(=O)c3ccc(Br)cc3)cc2)nn1 was read as A549 tox inactive, Nrf2 activator inactive, Nrf2 inh inactive, IDH1 R132H inh inactive, 12-LOX inh 25µM and LDHA block inactive.
COc1ccccc1OCC(=O)NCc1cc(C)nc2ccccc12 was read as 12-LOX inh inactive and LDHA block inactive.
For CC(C(=O)N1CCNC1=O)N1CCC(c2nc3ccccc3o2)CC1 (centres undefined) the results were 12-LOX inh inactive and LDHA block inactive.
CC(Sc1nc2ccccc2c(=O)n1C)C(=O)N(C)C1CCCCC1 (centres undefined) was read as A549 tox inactive, Nrf2 activator inactive, Nrf2 inh 18.4µM, IDH1 R132H inh inactive, 12-LOX inh inconclusive and LDHA block inactive.
C=CCSc1cc(C)nc2c(-c3ccccc3)cnn12 was read as A549 tox inactive, Nrf2 activator inactive, Nrf2 inh inconclusive, IDH1 R132H inh inactive, 12-LOX inh inactive and LDHA block inactive.
Screening CCN(CC)C(=O)Cn1nnnc1-c1ccc(Br)cc1 returned 12-LOX inh inactive and LDHA block inactive.
COC(=O)c1ccc(NC(=O)c2ccc(NS(=O)(=O)c3cccc4cccnc34)cc2)cc1 was read as A549 tox inactive, Nrf2 activator inactive, Nrf2 inh inactive, IDH1 R132H inh inactive and LDHA block inactive.
For Cc1ccc(Nc2n[nH]c(=S)s2)cc1F the results were A549 tox inactive, Nrf2 activator inactive, Nrf2 inh inactive, IDH1 R132H inh inactive, 12-LOX inh 39.8µM and LDHA block inactive.
